Bioassay records from PubChem BioAssay.
A selection: hits, their analogues and other compounds. The true share with any hit is near 13%.
Pf growth 96h: inhibits malaria parasite growth, 96 h; P. falciparum luciferase reporter growth, 96 h; Potency, µM (doses to about 28.7 µM), without a hit: top-dose activity change, negative = inhibition, hits mostly inhibitors; actives 6.9% (n = 320,000); note: potency is the fitted concentration of half-maximal effect
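P. falciparum expressing integrated firefly luciferase grown in erythrocytes (2% hematocrit, 0.05% parasitemia final) with compounds for 96 hours at 37 C, 5% CO2. Growth inhibition read as loss of luminescence after adding luciferase detection reagent.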
Pf growth 48h: P. falciparum growth inhibition at 48 hours (one generation). P. falciparum luciferase growth in erythrocytes, 48 h. Potency, µM (top dose mostly 28.7 µM), without a hit: at the top dose activity change, negative = inhibition, actives largely listed as inhibitors. actives 5.9% (n = 310,000). AID 504832; note: potency is the fitted concentration of half-maximal effect
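Read-out is firefly luciferase luminescence from an integrated reporter in P. falciparum, so falling signal marks reduced parasite growth. Infected erythrocytes were at 2% hematocrit and 0.1% parasitemia (final) in Albumax-supplemented RPMI 1640.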
HCV inh: blocks hepatitis C virus | Huh7.5.1 HCVcc-Cre infection, luciferase reporter, 44 h | Potency, µM (titrated, usually from 41.8 µM), inactives show at the highest dose activity change, negative = inhibition, actives largely listed as inhibitors | actives 3.4% (n = 340,000); note: potency is the fitted concentration of half-maximal effect
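Luciferase read-out (15 sec integration) after a 15 min room-temperature substrate step quantifies HCVcc-Cre infection. Cells, 1,000 per well, had compound added 4 h post-plating, then virus at ~0.5 moi, and were cultured 44 h.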
HCMV inh: human cytomegalovirus inhibition | activity change, negative = inhibition, % at 57.5 µM | HFF cells, HCMV-luciferase reporter, 72 h; active compounds read low | AID 1259415 | actives 4.5% (n = 410,000); in the data active = activity change below about -60%; inconclusive = no clear call, values can overlap the other calls; inactive = above about -39%
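Cell-based, HFFs, 1000 cells/well, 16 h 37C; cpds in DMSO + HCMV-luc, MOI 1 PFU/cell; 72 h 37C; OneGlo luminescence after 5 min RT; norm. to buffer vs Salinomycin 10uM.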
Active calls of the source: *; ? = inconclusive; / = no result shown; ! = a repeat was not active. Unless noted, calls come from the whole dose curve; as a rule, active = well fitted inhibition curve with a large enough effect; inconclusive = small, poorly fitted or top-dose-only effect, or another doubt; inactive = no such curve, though single readings can be large or run the other way. % is set by controls: 0 for no effect and ±100 for the full control effect.

SMILES	Pf growth 96h	Pf growth 48h	HCV inh	HCMV inh
O=C(NC1CCN(Cc2ccccc2Cl)CC1)c1ccccc1	?	?	-17%	-22
O=C1C=C(c2c(O)ccc3ccccc23)c2ccccc2C1=O	/	/	?	-97*
CCn1ccc2cc(S(=O)(=O)N3CCC(C(=O)NCCc4ccc(C)cc4)CC3)ccc21	/	/	/	-15
CCc1cc(C(=O)OCC(=O)NCCc2ccccc2)sc1C	/	/	/	-85*
COC(=O)C1=C(C)N(Cc2ccccc2C(F)(F)F)C(=NCc2ccc(OC)cc2)NC1c1cccc(F)c1 (configuration not stated)	/	/	/	20
CC(=O)n1cc(Nc2ccccc2C(=O)O)c2ccccc21	9%	-6%	3%	42
COc1cc(/C=C2\SC(=S)N(CC(=O)Nc3ccc(O)cc3)C2=O)cc(OC)c1OC	?	2%	-2%	-75*
Cc1cccc(NC(=O)C(Cc2ccccc2)n2cccc2)c1C (configuration not stated)	/	/	/	21
CCOc1ccc(CNC(=O)CCC(=O)N2CC(C)Sc3ccccc32)cc1 (configuration not stated)	/	/	/	-7
CC(C)(C)c1ccc(-c2nnc(SCC(=O)Nc3sc4c(c3C#N)CCCC4)o2)cc1	40%	16%	-16%	-102*
CCCCOC(=O)C1[C@H]2C(=O)N(c3ccccc3CC)C[C@]23C=C[C@H]1O3 (some centres not stated)	?	?	20%	-12
Cc1cc(F)ccc1Oc1cc(NN2CCCCC2)c([N+](=O)[O-])cc1[N+](=O)[O-]	?	17%	8%	-25
COc1ccc(OC)c(-n2nnnc2SCC(=O)Nc2ccc(C(=O)N3CCCCC3)cc2)c1	12µM*	?	-24%	-64*
CCOC(=O)Cn1c(=O)oc2cc(S(=O)(=O)Nc3cc(OCC)ccc3OCC)ccc21	1.5µM*	?	18%	58
COC(=O)c1cc2sccc2n1Cc1nc(-c2cccc(Cl)c2)oc1C	9.3µM*	/	1%	-65*!
CCOc1ccc(C(=O)Nc2cc(C)ccn2)cc1	2%	145%	-11%	-65*
CCOc1cccc(/C=N/NC(=S)Nc2cc(S(=O)(=O)N3CCOCC3)ccc2N2CCOCC2)c1O	?	?	?	-79*
Cc1ccc(-n2nc(C)c3c(C)cc(=O)n(CC(=O)Nc4ccc(Br)cc4F)c32)cc1	/	/	/	14
CCC(CC)c1nn2c(=O)cc(COc3ccc(NC(=O)c4ccccc4Cl)cc3)nc2s1	/	/	/	-23
COc1ccc(-c2[nH]c(-c3ccc(C)cc3)nc2SCC(=O)NCC2CCCO2)cc1 (configuration not stated)	/	/	/	-9
CCN(CC)S(=O)(=O)c1cccc(C(=O)NCc2ccccc2)c1	25%	-5%	-1%	-21
Cc1cc2c(cc1C)[n+](C)cn2CC(O)COCc1ccccc1 (configuration not stated)	?	-11%	-2%	-37
Cc1ccn2cc(CNC(=O)c3cccc(C(F)(F)F)c3)nc2c1	/	/	/	-10
Cc1cc(S(=O)(=O)Nc2c(NC3CCCCC3)c3ccccc3oc2=O)ccc1F	10µM*	12%	?	21
Cc1ccc2[nH]c(=O)c(C(c3nnnn3C(C)(C)C)N(Cc3ccco3)CC3CCCO3)cc2c1 (configuration not stated)	?	6.6µM*	0%	43
SMILES	Pf growth 96h	Pf growth 48h	HCV inh	HCMV inh
CCOc1cc(C(=O)Nc2ccc3nc(Nc4cccc(Cl)c4)cc(C)c3c2)cc(OCC)c1OCC	/	/	/	-29
COc1cccc(NC(=O)Cn2c3ccc(OC)cc3c3nc4n(c(=O)c32)CCS4)c1	36%	-2%	-18%	-40
O=C(CCS(=O)(=O)c1nc(-c2cccs2)cc(C(F)(F)F)n1)Nc1cccc(O)c1	/	/	/	-99*
Cc1ccc(CNC(=O)CCc2c(C)nc3nc(C)nn3c2C)cc1	/	/	/	9
Cc1cc(C)cc(CC(=O)N2CCC2(C)C(=O)NS(=O)(=O)c2ccc(C(C)(C)C)cc2)c1 (configuration not stated)	/	/	/	0
Cc1cc(C)nc(-n2ncc3c2CC(c2ccccc2C)CC3=O)n1 (configuration not stated)	5.2µM*	?	-2%	?
CN(CC(=O)Nc1c(Cl)cccc1Cl)C(=O)c1ccccc1Cc1ccccc1	?	13µM*	0%	?
Cn1c2ccccc2c2cc(/C=N/NC(=O)c3ccc(N)cc3)ccc21	?	13µM*	11µM*	1
Cc1ccc(/C=C/C(=O)c2ccccc(=O)c2O)cc1C	9.3µM*	8.3µM*	?	-66*
CN(Cc1cnccn1)Cc1c(C(=O)N2CCc3ccccc3C2)nc2ccc(Cl)cn12	?	12µM*	-21%	?
